# Reference: PubChem BioAssay (NCATS)
# Values without a mark were called inactive. Records with an inconclusive call do not appear. Entries that show only a call come without a potency. Activity calls are given as the source filed them. Unless noted, calls come from the whole dose curve; as a rule, active = well fitted curve in the direction sought with a large enough effect; inconclusive = small, poorly fitted or top-dose-only effect, or another doubt; inactive = no such curve, though single readings can be large; an effect the other way counts as inactive or inconclusive.
# What was measured:
# [1] = target: ATP-dependent 6-phosphofructokinase (Trypanosoma brucei brucei) (UniProt O15648); assay: qHTS Assay to Find Inhibitors of T. brucei phosphofructokinase: hit validation (AID 492961);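 note: luminescence reports ADP formed as PFK phosphorylates fructose-6-phosphate with ATP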; details: T. brucei PFK, ADP-Glo luminescence; series mostly up to 51.4 µM
# Sequence of ATP-dependent 6-phosphofructokinase (Trypanosoma brucei brucei) (O15648 whole entry, looked up): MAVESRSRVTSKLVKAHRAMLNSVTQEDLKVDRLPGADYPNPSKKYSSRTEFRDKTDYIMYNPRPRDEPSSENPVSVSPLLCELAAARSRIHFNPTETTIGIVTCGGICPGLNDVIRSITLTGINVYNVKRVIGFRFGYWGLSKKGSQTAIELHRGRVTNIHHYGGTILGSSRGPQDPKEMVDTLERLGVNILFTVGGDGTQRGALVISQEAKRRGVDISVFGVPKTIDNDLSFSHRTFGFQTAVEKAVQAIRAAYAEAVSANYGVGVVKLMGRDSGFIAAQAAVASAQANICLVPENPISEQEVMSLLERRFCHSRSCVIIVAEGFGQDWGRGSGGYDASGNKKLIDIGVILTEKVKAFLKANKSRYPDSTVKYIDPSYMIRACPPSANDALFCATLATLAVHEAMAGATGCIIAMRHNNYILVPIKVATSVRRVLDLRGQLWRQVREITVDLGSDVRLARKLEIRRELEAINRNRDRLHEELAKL
# Summary of the method: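 Measures ADP output of PFK (1.25 nM) at 0.1 mM ATP, 0.5 mM F6P, pH 8.0 TEA buffer with 5 mM MgCl2. No-enzyme wells define full inhibition; uninhibited enzyme wells define zero.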
# [2] = target: Luciferin 4-monooxygenase (Photinus pyralis) (UniProt P08659); assay: Biochemical firefly luciferase enzyme assay for NPC (AID 624030);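 note: purified P. pyralis luciferase at 10 nM with luciferin and ATP substrate; nearly all actives have a fitted effect of over 70% in size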; details: purified P. pyralis luciferase, luminescence, 5 min; series mostly up to 58.6 µM
# Sequence of Luciferin 4-monooxygenase (Photinus pyralis) (P08659 whole entry, looked up): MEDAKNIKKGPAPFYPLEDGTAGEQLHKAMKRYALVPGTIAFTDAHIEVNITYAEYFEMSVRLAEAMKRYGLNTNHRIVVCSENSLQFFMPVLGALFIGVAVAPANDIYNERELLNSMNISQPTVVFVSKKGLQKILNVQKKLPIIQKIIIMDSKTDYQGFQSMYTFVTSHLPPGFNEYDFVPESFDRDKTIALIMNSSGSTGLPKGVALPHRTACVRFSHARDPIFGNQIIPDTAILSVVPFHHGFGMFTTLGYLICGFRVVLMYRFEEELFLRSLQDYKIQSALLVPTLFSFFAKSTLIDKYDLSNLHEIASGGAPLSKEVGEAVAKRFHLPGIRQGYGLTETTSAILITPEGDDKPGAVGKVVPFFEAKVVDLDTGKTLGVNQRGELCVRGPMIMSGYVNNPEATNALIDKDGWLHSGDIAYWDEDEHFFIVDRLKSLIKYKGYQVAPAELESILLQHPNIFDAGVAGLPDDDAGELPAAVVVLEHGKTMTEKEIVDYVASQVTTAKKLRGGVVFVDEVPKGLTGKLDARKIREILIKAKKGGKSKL
# Summary of the method: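 Direct inhibition of firefly luciferase enzyme (10 nM final, 50 mM Tris Acetate) assessed by luminescence within 5 minutes. Percent activity scaled between DMSO and PTC124 positive control, with concentration-effect curves classified by fit quality and response.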
# [3] = S16 Schwann cell viability assay (CellTiter-Glo assay) (AID 624031); details: S16 rat Schwann cells viability, 24 h; series mostly up to 57.5 µM;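 note: cellular ATP luminescence as a viability measure; nearly all actives have a fitted effect of over 70% in size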
# Summary of the method: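 This viability control uses native rat S16 Schwann cells grown in DMEM plus 10% FBS. After a 24 h compound treatment at 37 °C, CellTiter-Glo luminescence reports ATP content, scaled against DMSO-treated and cell-free wells.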
# [4] = S16 Schwann cell PMP22 intronic element firefly luciferase assay (AID 624032); details: S16 rat Schwann cells, PMP22 element FLuc, 24 h; series mostly up to 57.5 µM; note: nearly all actives have a fitted effect of over 30% in size
# Summary of the method: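 Luciferase reporter of PMP22 intronic-element expression in stably transfected S16 rat Schwann cells, read by ONE-Glo luminescence after 24 h compound exposure at 37 C. Activity scaled between DMSO (0%) and positive-control PTC124; concentration-effect curves quality-classified.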
# [5] = qHTS profiling for inhibitors of Plasmodium falciparum proliferation (AID 504749); note: nearly all actives have a fitted effect of over 60% in size; details: P. falciparum in erythrocytes, SYBR Green DNA, 72 h, at 28.7 µM (top of the series)
# Summary of the method: (§1)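 In a 72 h erythrocytic culture (37 C, humidified, 5% CO2) at 2.5% hematocrit and 0.3% starting parasitemia, compounds were tested; SYBR Green I in detergent lysis buffer stained parasite DNA overnight.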
# [6] = tested on: 3D7; assay: as above; details: P. falciparum in erythrocytes, SYBR Green DNA, 72 h; series mostly up to 28.7 µM
# Summary of the method: as §1
# [7] = tested on: 7G8; assay: as above; details: P. falciparum in erythrocytes, SYBR Green DNA, 72 h; series mostly up to 28.7 µM
# Summary of the method: as §1
# [8] = tested on: AA1029; assay: as above; details: P. falciparum in erythrocytes, SYBR Green DNA, 72 h; series mostly up to 28.7 µM
# Summary of the method: as §1
# [9] = tested on: AS120; assay: as above; details: P. falciparum in erythrocytes, SYBR Green DNA, 72 h; series mostly up to 28.7 µM
# Summary of the method: as §1
# [10] = tested on: ATS189; assay: as above; details: P. falciparum in erythrocytes, SYBR Green DNA, 72 h; series mostly up to 28.7 µM
# Summary of the method: as §1
# [11] = tested on: ATS95; assay: as above; details: P. falciparum in erythrocytes, SYBR Green DNA, 72 h; series mostly up to 28.7 µM
# Summary of the method: as §1
# [12] = Cellular Toxicity (caspase-3) HUV-EC-C (AID 656); details: HUV-EC-C cells, caspase-3 activation (apoptosis), vehicle = 0, 100 µM tamoxifen = 100%; series mostly up to 92.2 µM
# Summary of the method: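 Concentration-dependent caspase 3/7 induction was assessed in HUV-EC-C cells exposed for 16 hours. Data scaled between DMSO and tamoxifen (100 uM) controls.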
# [13] = qHTS assay to identify small molecules that stimulate interleukin-8 (IL-8) secretion (AID 651758; active = well fitted activation curve with a large enough effect in the signal ratio; the % refers to the signal ratio; note: potency is the fitted concentration of half-maximal effect); details: HTRF ratio (665/615); series mostly up to 92.2 µM
# Summary of the method: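 Secreted IL-8 measured homogeneously by TR-FRET (two labelled anti-IL-8 antibodies, 1-3 h at room temperature) after a 16 h, 37 C compound treatment of THP-1 cells at 2000 cells/well.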
# [14] = Cell Viability - HUV-EC-C (AID 542); details: HUV-EC-C endothelial cell viability, qHTS; series mostly up to 92.2 µM;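 note: cells exposed to compound for 40 hours; nearly all actives have a fitted effect of over 35% in size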
# Summary of the method: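 Luminescent ATP read-out (CellTiter-Glo, 20 min room temperature) after 40 hr compound treatment of HUV-EC-C cells at 37 °C. Concentration-response data fitted with the standard Hill equation to give AC50; tamoxifen and doxorubicin served as positive controls.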
# [15] = Cell Viability - LYMP2-019 (AID 973); details: LYMP2-019 lymphoblastoid cell line viability; series mostly up to 92.2 µM; note: nearly all actives have a fitted effect of over 55% in size
# Summary of the method: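 qHTS, 1536-well; 2500 cells/well; 5 hr pre-incubation, 24 hr compound exposure, 37 C; CellTiter-Glo added, 30 min RT; luminescence read; AC50 via standard Hill equation.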
# [16] = qHTS assay for cell viability of the p53RE-bla HCT-116 cell line (AID 743292); details: p53RE-bla HCT-116 viability, ATP luminescence, 16 h; series mostly up to 95 µM; note: nearly all actives have a fitted effect of over 55% in size
# Summary of the method: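 After plating at 4,000 cells per well and a 5 h rest at 37 C, HCT-116 cells carrying p53RE-bla received test chemicals in DMSO. Sixteen hours later at 37 C, CellTiter-Glo was added and luminescence recorded following 30 min at room temperature.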
# [17] = Cell Viability - Jurkat (AID 426;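 active = dose-dependent loss of cell ATP signal giving a full or clear fitted curve, ranked by lower potency value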;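 note: potency is the fitted concentration of half-maximal effect; cells exposed to compound for 40 hours at 37 °C before ATP read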); details: qHTS
# Summary of the method: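 Luminescent ATP read-out (CellTiter-Glo, 20 min at room temperature) after 40 hr compound exposure at 37 °C of Jurkat E6-1 cells, 5000/well. Decreased ATP taken as cytotoxicity; AC50 from standard Hill equation.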
# [18] = qHTS Assay for Identification of Small Molecule Agonists for Hypoxia Response Element Signaling Pathway (AID 914; active = well fitted activation curve with a large enough effect in the signal ratio, with a control signal flat, not every such curve was filed as active; the % refers to the signal ratio); details: ME-180 (cervical carcinoma) HRE-bla reporter, beta-lactamase ratio, CoCl2, 17 h; activation: stronger effect = higher value
# Summary of the method: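 qHTS titration; ME-180 HRE-bla cells; EC50 CoCl2 co-treatment, 17 h at 37 degrees Celsius; CCF4 dye, ex 405nm, em 460nm and 530nm; %Activity from ratio; AC50.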
# [19] = target: Cytochrome P450 2D6 (Homo sapiens) (UniProt P10635); assay: qHTS Assay for Inhibitors and Substrates of Cytochrome P450 2D6 (AID 891); details: recombinant CYP2D6, luciferin-ME EGE luminescence; series mostly up to 57.1 µM; note: nearly all actives have a fitted effect of over 60% in size; note: potency is the fitted concentration of half-maximal effect
# Sequence of Cytochrome P450 2D6 (Homo sapiens) (P10635 whole entry, looked up): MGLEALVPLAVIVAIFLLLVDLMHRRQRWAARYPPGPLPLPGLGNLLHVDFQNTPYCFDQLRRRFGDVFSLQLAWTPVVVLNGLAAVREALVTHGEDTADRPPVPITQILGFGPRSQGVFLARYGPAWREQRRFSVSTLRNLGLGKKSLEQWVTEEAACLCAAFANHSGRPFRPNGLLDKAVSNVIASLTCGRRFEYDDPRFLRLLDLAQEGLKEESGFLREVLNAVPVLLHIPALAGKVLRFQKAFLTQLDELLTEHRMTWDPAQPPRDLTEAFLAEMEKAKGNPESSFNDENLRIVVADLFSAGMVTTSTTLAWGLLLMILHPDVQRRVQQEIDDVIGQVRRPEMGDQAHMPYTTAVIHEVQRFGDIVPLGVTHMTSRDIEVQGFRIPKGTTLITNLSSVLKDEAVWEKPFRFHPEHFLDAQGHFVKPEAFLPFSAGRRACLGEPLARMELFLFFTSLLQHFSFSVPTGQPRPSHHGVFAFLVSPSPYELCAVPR
# Summary of the method: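 Luminescent read-out of luciferin formed by 5 nM human CYP2D6 demethylating 30 uM Luciferin-ME EGE (Km level) over 60 min at room temperature after NADPH regeneration addition. Data normalized to full inhibition by 1.43 uM quinidine.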
# [20] = target: Phospholipid hydroperoxide glutathione peroxidase GPX4 (Homo sapiens) (UniProt P36969); assay: Primary qHTS Assay for Inhibitors of Recombinant Selenoprotein Glutathione Peroxidase 4 (GPX4) (AID 1845192); details: recombinant GPX4, GR-coupled NADPH fluorescence, 15 min; series mostly up to 50 µM; note: potency is the fitted concentration of half-maximal effect; nearly all actives have a fitted effect of over 65% in size
# Sequence of Phospholipid hydroperoxide glutathione peroxidase GPX4 (Homo sapiens) (P36969 whole entry, looked up): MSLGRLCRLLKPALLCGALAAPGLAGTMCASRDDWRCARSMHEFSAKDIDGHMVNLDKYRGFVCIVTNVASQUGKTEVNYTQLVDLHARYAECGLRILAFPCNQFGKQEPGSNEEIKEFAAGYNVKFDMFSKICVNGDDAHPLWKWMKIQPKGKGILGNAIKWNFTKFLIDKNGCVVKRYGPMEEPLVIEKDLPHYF
# Summary of the method: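 NADPH consumption followed by fluorescence at 340/450 nm, t=0 and after 15 min at room temperature. Reaction started with cumene hydroperoxide (0.5 mM final) after 30 min compound–GPX4 preincubation; final 200 nM GPX4, 100 nM GR, 1 mM GSH, 0.5 mM NADPH.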
compound,measurement,setting,value
CC(=O)OC1CC2CCC1(C)C2(C)C (stereo not given),outcome,[1],inactive
same,Potency,[2],inactive
same,Potency,[3],inactive
same,Potency,[4],inactive
same,"activity, negative = inhibition",[5]; parasite line A,6.76%
same,"activity, negative = inhibition",[5]; parasite line B,13.6%
same,Potency,[6],inactive
same,Potency,[7],inactive
same,Potency,[8],inactive
same,Potency,[9],inactive
same,Potency,[10],inactive
same,Potency,[11],inactive
COc1ccc(/C=C/c2cc(OC)cc(=O)o2)cc1,outcome,[12],inactive
same,Potency,[13],66.8 µM (active)
COc1cc(/C=C/c2ccccc2)oc(=O)c1,outcome,[14],inactive
CC1=C2[C@H](/C=C(\C)C(=O)O)CC[C@@H](C)[C@H]2CC1,outcome,[12],inactive
same,Potency,[15],inactive
same,Potency,[16],inactive
O=C(O)c1ccccc1,Potency,[17],> 92 µM
same,Potency,[16],inactive
C=C(C)C1CC=C(C)C(O)C1 (stereo not given),Potency,[17],> 92 µM
same,outcome,[14],inactive
same,outcome,[12],inactive
CN(C)c1nc(-c2cccc(NS(C)(=O)=O)c2)nc2ccccc12,activation,[18],22.5%
CN(C)c1ccc(-c2cncnc2NCCc2cnc[nH]2)cc1,Potency,[19],5.01 µM (active)
C=CCc1ccc(OC)c(OC)c1,Potency,[13],inactive
same,Potency,[16],inactive
CCCCC/C=C/C/C=C/CCCCCCCC(=O)O,Potency,[20],4.47 µM (active)
CCCCCCCC/C=C/CCCCCCCC(=O)O,Potency,[20],11.2 µM (active)
CCCCCCCCCCCC(=O)O,Potency,[17],> 92 µM
same,outcome,[14],inactive
same,Potency,[15],inactive
CN(C)C(=O)c1ccc(-c2ccc3ncnc(Nc4ccc(F)cc4)c3c2)cc1,activation,[18],7.84%
O=c1cc(-c2ccc(O)c(O)c2)oc2cc(O[C@@H]3O[C@@H](CO)[C@@H](O)[C@@H](O)[C@H]3O)cc(O)c12,Potency,[19],inactive
COc1ccccc1CNc1nc(-c2ccc(C(=O)N(C)C)cc2)nc2ccccc12,activation,[18],25.3%
